Each structure is given as a SMILES string. In all, about 150,000 compounds went through this assay and about 540 (0.36%) showed an effect of 50% or more. Shown is part of a subset that was picked to be rich in strong results.

Experimental findings from ChEMBL document CHEMBL4888484, “Replenishing the malaria drug discovery pipeline: Screening and hit evaluation of the MMV Hit Generation Library 1 (HGL1) against asexual blood stage Plasmodium falciparum ,using a nano luciferase reporter read-out” (2022) are described below.

The subject of the test is Plasmodium falciparum. Put plainly: Primary screen in NF54 nanoGlo assay, in single point, at 2uM, 72h; a lower Z score goes with more inhibition. Particulars: timepoint 72 hour. In kind it is functional, Erythrocyte.
A word on the % Inhibition: it is the relative decrease from the control value, in per cent. For `C[C@@H](CNC(=O)C(C)(C)C)c1ccccc1`, the “% Inhibition” value is given as -10% and the Z score is given as 0.9.
On to `O=C(Nc1cccc2cccnc12)c1cscn1`, for which the “% Inhibition” value is given as 9% and the Z score is reported as -1.21.
For the molecule `Cc1ccc(N2CCC(NCCCn3cccn3)CC2)cc1Cl`, the “% Inhibition” value is recorded as -5% and the Z score turned out to be 0.81.
Regarding `O=C1C[C@]2(CC2(c2ccccc2)c2ccccc2)C(=O)N1c1cccc(Br)c1`, the “% Inhibition” value was 19% and the Z score came out at -3.6.
For `Cc1nnc(CN2CCC[C@H](c3nc(C(C)C)cs3)C2)s1`, the “% Inhibition” value is -8% and the Z score is reported as 1.01.
As for `Cc1noc(C)c1S(=O)(=O)NC1(C(=O)Nc2ccsc2)CCCC1`, the “% Inhibition” value worked out at -8% and the Z score is 1.08.
For `O=C(Nc1cc(Br)cc(C(F)(F)F)c1)c1ccnnc1`, the “% Inhibition” value is -2% and the Z score was determined as 0.3.
For the molecule `COc1ccc(N2CCN(Cc3ccc(-c4ccccc4)cc3)CC2)cc1`, the “% Inhibition” value is recorded as 5% and the Z score was -1.
In the same order, the values of `Cc1ccc(CC(=O)Nc2cc(C(F)(F)F)n(C)n2)cn1` are -6% and 0.61.
`Cc1ccccc1C(=O)N(Cc1cccc(F)c1)c1ccc(CC(=O)NCCN2CCCCC2)cc1`: the “% Inhibition” value came out at 58% and the Z score is listed as -4.25.
Consider `COc1ccc(C(=O)c2ccccc2C(=O)Nc2cn[nH]c2)cc1`, for which the “% Inhibition” value is reported as -8% and the Z score worked out at 1.57.
For `CCc1nn(C)cc1NC(=O)N1CCN(C(=O)c2ccc(F)cc2)CC1` the same measures were 5% and -0.74.
Consider `Cc1cc(N(C)C)nc(NCCNC(=O)Nc2cccc(F)c2C)n1`, for which the “% Inhibition” value is 20% and the Z score came to -2.61.
For the molecule `Nc1n[nH]c(-c2ccc(Br)o2)n1`, the “% Inhibition” value is reported as 4% and the Z score is recorded as -0.5.
In the case of `COc1cccc(C(=O)N(Cc2ccc(C)cc2)c2cccc(CC(=O)N[C@@H](C)c3ccccc3)c2)c1`, the “% Inhibition” value is -8% and the Z score is given as 1.49.
`CCN(CC)S(=O)(=O)c1ccc2c(c1)nnn2CCNC(=O)Nc1cccc(F)c1`: the “% Inhibition” value was 26% and the Z score was -2.96.
In the case of `O=C(Nc1cccnc1)c1ccc(-c2ccc(Cl)c(Cl)c2)o1`, the “% Inhibition” value was 64% and the Z score came to -16.5.
For `COc1cc(C(=O)Nc2cccc(-c3nc(C)cc(=O)[nH]3)c2)ccc1OCc1cscn1` the same measures were -2% and 0.29.
As for `NC1CCC(C(=O)NCC2(c3ccccc3Cl)CCOCC2)C1` (stereo not given), the “% Inhibition” value is listed as 8% and the Z score came to -1.21.
In the same order, the values of `CN1CCC(n2ncc3[nH]c(-c4ccc(C(F)(F)F)cc4)nc32)CC1` are 97% and -17.43.
Consider `CC(=O)NC[C@H]1CN(c2ccnc(C(C)(C)C)n2)CCO1`, for which the “% Inhibition” value came out at -12% and the Z score was 1.4.
Regarding `Nc1cc(-c2cc(O)cc(CC[C@H]3CCCCN3)c2)ccn1`, the “% Inhibition” value is on record as 9% and the Z score is given as -1.53.
On to `C[C@H]1CCCN(c2nc(-c3ccccn3)nc3ccccc23)C1`, for which the “% Inhibition” value was found to be 96% and the Z score was -9.05.
With `COc1ccc(-c2nc3c(c(N4CCC[C@@H]4C)n2)CCOCC3)cc1`, the “% Inhibition” value is listed as -10% and the Z score was found to be 0.99.
For `O=c1[nH]nc(Cn2ccnc2)n1Cc1ccc(Cl)cc1Cl` the same measures were 0% and -0.08.
Consider `O=C(Nc1[nH]c(=O)ncc1F)c1coc(-c2ccccc2)n1`, for which the “% Inhibition” value worked out at 80% and the Z score is given as -14.59.
For the molecule `CC(C)Cc1cnc(NC(=O)N[C@@]2(C)CCOC2)s1`, the “% Inhibition” value was 8% and the Z score amounted to -1.23.
Regarding `COc1ccc(-c2nc3c(cnn3C3CCN(C)CC3)[nH]2)cn1`, the “% Inhibition” value amounted to -7% and the Z score was 0.9.
Regarding `C[n+]1cnc(-c2ccccc2)cc1-c1ccccc1`, the “% Inhibition” value is listed as 1% and the Z score worked out at -0.07.
For the molecule `Cc1ccc2[nH]c3c(c2c1)C[C@@H](N1C(=O)CN(CC(C)C)C1=O)CC3`, the “% Inhibition” value was determined as -3% and the Z score is recorded as 0.39.
Take `CCOc1cc(CNc2ccc3c(c2)OCO3)ccc1OC`: the “% Inhibition” value is on record as -1% and the Z score turned out to be 0.26.
For `Cn1cc(Br)c2nc[nH]c(=O)c21` the same measures were -14% and 1.39.
Take `CCCN1C(=O)c2ccccc2N2C(=O)CC[C@@]12C(=O)Nc1cccc(NC(C)=O)c1`: the “% Inhibition” value is reported as 8% and the Z score was -1.31.
Turning to `CC(C)n1ncc2c1CC(NC(=O)CCC1CCCO1)CC2` (stereo not given), the “% Inhibition” value is -3% and the Z score is recorded as 0.62.
In the same order, the values of `CC(C)(C)OC(=O)N1CCN(c2nnc(NC(=O)c3c(F)cccc3F)[nH]2)CC1` are -14% and 1.7.
In the same order, the values of `O=C(CCn1cnc2cc(-c3noc(-c4ccccn4)n3)ccc21)N1CCOCC1` are -9% and 1.86.
As for `CC1(C)C(NCC(O)COc2ccc(F)c(F)c2)[C@@H]2CCC[C@@H]21` (stereo not given in full), the “% Inhibition” value is on record as 61% and the Z score worked out at -6.95.
As for `CCc1cnc(CN2CCC[C@H]2c2noc(CC)n2)o1`, the “% Inhibition” value turned out to be -10% and the Z score is listed as 1.41.
Take `CCN1C(=O)c2ccccc2N2C(=O)CC[C@@]12C(=O)Nc1cccc(OC)c1`: the “% Inhibition” value is listed as 92% and the Z score is listed as -11.06.
Consider `C[C@H](NS(=O)(=O)c1cccc2nsnc12)c1nncn1C`, for which the “% Inhibition” value was -8% and the Z score is 1.65.
Take `Cc1ccc(C(=O)C[n+]2cc(-c3ccc(Br)cc3)n(C)c2N)cc1`: the “% Inhibition” value is recorded as 38% and the Z score is on record as 2.56.
For `COc1ccnc(C(=O)N(Cc2cnn(C)c2)C(C)C)c1` the same measures were -10% and 1.37.
On to `COc1cccc(S(=O)(=O)N2CCC(c3cc(N)on3)CC2)c1`, for which the “% Inhibition” value was found to be 19% and the Z score was -2.95.
In the same order, the values of `CCN1CCN(C2CCN(c3ncc(F)c(OC)n3)CC2)CC1` are 51% and -7.32.
On to `CCOC(=O)C1(C(=O)NCc2cc(C)on2)CCCC1`, for which the “% Inhibition” value is reported as 7% and the Z score was determined as -0.84.
